Laboratory results taken from PubChem BioAssay (NCI).
Compounds without any hit were thinned out: in the full panel of roughly 83,000, 20% have a hit.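 Single-dose data. Exposure time 48 hours. Values below 10 considered active.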 Active and inactive are the calls of the source.

How the values were obtained:
Experiment in all cases: NCI-60 one-dose screen, 48 h (100 = growth as untreated, 0 = no growth, -100 = all killed)
Conditions in all cases: 10 µM unless noted
[1] = system: SK-MEL-2 melanoma
[2] = system: EKVX NSCLC
[3] = system: SN12C renal
[4] = system: UO-31 renal
[5] = system: TK-10 renal
[6] = system: ACHN renal
[7] = system: CAKI-1 renal
[8] = system: A498 renal
[9] = system: CCRF-CEM leukemia
[10] = system: MOLT-4 leukemia
[11] = system: RPMI-8226 leukemia
[12] = system: OVCAR-8 ovarian
[13] = system: OVCAR-5 ovarian
[14] = system: OVCAR-4 ovarian
[15] = system: SK-OV-3 ovarian
[16] = system: IGROV1 ovarian
[17] = system: OVCAR-3 ovarian
[18] = system: HS 578T breast
[19] = system: NCI/ADR-RES ovarian

Measured: growth

Oc1ccc(-c2nc3ccc4[nH]ncc4c3c3c2CCCC3)c2cccnc12
inactive: [5] 17.4% | [13] 21.9% | [14] 10.2% | [17] 18.3%
active: [1] 5.36% | [2] -23.1% | [3] 4.02% | [4] -30.4% | [6] 2.65% | [7] -25.7% | [8] -25.7% | [9] 4.86% | [10] 5.17% | [11] -6.23% | [12] 9.31% | [15] -0.881% | [16] 6.65% | [18] -14.7% | [19] 7.95%

NC[C@@H]1O[C@H](O[C@@H]2[C@@H](CO)OC(O[C@@H]3[C@@H](O)[C@H](N)C[C@H](N)[C@H]3OC3O[C@H](CN)[C@@H](O)[C@H](O)[C@H]3N)[C@@H]2O)[C@H](N)[C@@H](O)[C@@H]1O (stereo partly drawn)
inactive: [1] 125% | [2] 98.4% | [3] 117% | [4] 109% | [5] 120% | [6] 105% | [7] 99.5% | [8] 108% | [9] 97.5% | [10] 112% | [11] 104% | [12] 98% | [13] 104% | [14] 107% | [15] 119% | [16] 110% | [17] 111% | [18] 111% | [19] 105%

N#C/C(=C\c1cccc2cnccc12)n1nnc2cccc(F)c21
active: [11] 6.88%
inactive: [1] 52.8% | [2] 24.9% | [3] 17.7% | [4] 41.4% | [5] 34.4% | [6] 16.9% | [7] 41.5% | [8] 67.7% | [9] 17.6% | [10] 26.2% | [12] 41.7% | [13] 31.8% | [14] 38.7% | [15] 90.2% | [16] 26.5% | [17] 35.3% | [18] 47.1% | [19] 23.8%

Cc1cc(=O)oc2cc(OC(=O)N3CCN(C)CC3)ccc12
inactive: [1] 116% | [2] 99.2% | [3] 97.9% | [4] 85.3% | [5] 125% | [6] 96.6% | [7] 89.7% | [8] 105% | [9] 104% | [10] 97.7% | [11] 108% | [12] 103% | [13] 98.7% | [14] 104% | [15] 110% | [16] 110% | [17] 106% | [18] 99.4% | [19] 104%

CN1C(=O)N(C)C2Nn3c(s/c(=C\c4ccccc4)c3=O)=NC21 (stereo not drawn)
inactive: [1] 109% | [2] 96.5% | [3] 95.6% | [4] 81.8% | [5] 115% | [6] 97.8% | [7] 82.7% | [8] 68% | [9] 99.5% | [10] 109% | [11] 101% | [12] 96% | [13] 100% | [14] 101% | [15] 100% | [16] 100% | [17] 100% | [18] 96.2%

O=C(Nn1c(NCC(=O)N2c3ccccc3Sc3ccccc32)nnc1-c1ccc(O)cc1)c1ccccc1
inactive: [1] 101% | [2] 103% | [3] 90.9% | [4] 91.1% | [5] 104% | [6] 98.8% | [7] 101% | [8] 100% | [10] 125% | [11] 101% | [12] 104% | [13] 90.4% | [14] 105% | [15] 101% | [16] 102% | [17] 114% | [18] 108% | [19] 93.7%
active: [9] -2.21%

O=[N+]([O-])c1ccc(Cl)c(-c2cc(CCCCO)on2)c1
inactive: [1] 118% | [2] 103% | [3] 94.5% | [4] 86% | [5] 119% | [6] 101% | [7] 87.2% | [8] 87.1% | [9] 108% | [10] 109% | [11] 105% | [12] 105% | [13] 101% | [14] 97.4% | [15] 113% | [16] 105% | [17] 111% | [18] 99.7% | [19] 101%

CCc1ccc2nc(NC(=O)Cc3csc(NC(=O)c4ccco4)n3)sc2c1
active: [16] -9.65%
inactive: [1] 67.9% | [2] 81.7% | [3] 79.4% | [4] 60.5% | [5] 82% | [6] 57.2% | [7] 60.1% | [8] 83.9% | [9] 87.2% | [10] 39.9% | [11] 55.8% | [12] 43.3% | [13] 83.1% | [14] 43.1% | [15] 65.1% | [17] 64.1% | [18] 31.4% | [19] 77.5%

O=c1ccc(N=Nc2ccc([N+](=O)[O-])cc2)ccc1O
active: [2] 5.14% | [3] 4.86% | [12] 9.9% | [17] 8.96% | [19] -1.1%
inactive: [1] 28.1% | [4] 17.1% | [5] 47.9% | [6] 16.5% | [7] 20.2% | [8] 103% | [9] 34.5% | [10] 18.6% | [11] 22.4% | [13] 48.5% | [14] 29.6% | [15] 78.6% | [16] 21.4% | [18] 34.8%

Cc1ccc(C(=O)NCCNc2nccc(-c3c(-c4cccc(F)c4)nc4sccn34)n2)cc1
inactive: [1] 70.7% | [2] 38.5% | [3] 47.3% | [4] 23% | [5] 75.6% | [6] 29.5% | [7] 40.1% | [8] 32.8% | [9] 49.4% | [10] 56.5% | [11] 53.8% | [12] 55% | [13] 69.2% | [14] 67.8% | [15] 64.3% | [16] 23.1% | [17] 61.6% | [18] 33% | [19] 55.6%

CCC12CCC[N+]3([O-])CCC4(C(=Nc5ccccc54)C(O)(C(=O)OC)C1)C23 (stereo not drawn)
inactive: [1] 121% | [2] 101% | [3] 99.9% | [4] 87.6% | [5] 113% | [6] 102% | [7] 103% | [8] 108% | [9] 99.9% | [10] 98.2% | [11] 99.9% | [12] 102% | [13] 93.6% | [14] 106% | [15] 103% | [16] 138% | [17] 106% | [18] 92.7% | [19] 103%

CC(=O)OC[C@H]1OC(Sc2sc(C(=O)c3ccc(Br)cc3)c(N)c2-c2nc3ccccc3s2)[C@H](OC(C)=O)[C@@H](OC(C)=O)[C@H]1OC(C)=O (stereo partly drawn)
inactive: [1] 112% | [2] 80.5% | [3] 95.1% | [4] 61.4% | [5] 128% | [6] 90.5% | [7] 67.6% | [8] 36.1% | [9] 85.5% | [10] 79.3% | [11] 65.5% | [12] 80.3% | [13] 105% | [14] 46.9% | [15] 57.3% | [16] 68.8% | [17] 67.1% | [18] 95.4% | [19] 88.4%

Brc1ccc2[nH]cc(-c3nc(-c4c[nH]c5ccncc45)cs3)c2c1
active: [1] -46.8% | [2] -67.7% | [3] -85.6% | [4] -83.9% | [5] -53% | [6] -95.5% | [7] -92.6% | [9] -23.3% | [10] -58.4% | [11] -23.4% | [12] -64.5% | [14] -77.8% | [16] -86.5% | [17] -91.6% | [18] -48.4%
inactive: [8] 55.9% | [13] 38.9% | [15] 87.6% | [19] 14.1%

CCCCNc1nc(NN2C(=O)c3cccc4cccc(c34)C2=O)nc(-n2cnc3ccccc32)n1
inactive: [1] 99% | [2] 71.8% | [3] 90.5% | [4] 44.1% | [5] 100% | [6] 81.3% | [7] 75.6% | [8] 35.9% | [9] 96.3% | [10] 77.4% | [11] 86.9% | [12] 93.3% | [13] 83.8% | [14] 67.7% | [15] 99.3% | [16] 80.4% | [17] 86.3% | [18] 81.9% | [19] 91.5%

O=C(/C=C/c1sc(Cl)nc1Cl)c1ccc(Br)cc1
inactive: [1] 96.4% | [2] 96.5% | [3] 41.7% | [4] 80.2% | [5] 92.3% | [6] 75.6% | [7] 87.1% | [8] 92.2% | [9] 29.9% | [10] 29.9% | [11] 30.9% | [12] 90% | [13] 95.3% | [14] 108% | [15] 105% | [16] 68.5% | [17] 40% | [18] 93.5% | [19] 104%

COc1ccc2c(c1)c(-c1nn3cc(-c4cccs4)nc3s1)cn2C
inactive: [1] 91.5% | [2] 66.2% | [3] 79.3% | [4] 39.3% | [5] 73.3% | [6] 69.9% | [7] 55.3% | [8] 50.3% | [9] 67% | [10] 45.7% | [11] 68.8% | [12] 85.3% | [13] 66.5% | [14] 70.6% | [15] 84.8% | [16] 52.9% | [17] 96.4% | [18] 45.1% | [19] 80.3%
